A short description of experiment [1]: inhibitors of TNFa-induced NFkB p65 translocation, primary screen, imaging, HUVEC, MLSMR starter and 10KST1 sets (AID 438).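 For inhibition: signal is the nuclear over cytoplasmic p65 intensity ratio per well.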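 Note: compound added about 3h40 before a 20 min TNFalpha stimulation.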 Conditions: HUVEC TNFa-induced p65 nuclear translocation; cell count: measured here: nuclei count (cytotoxicity indicator), at 2.08 µM; inhibition: at 2 µM, stronger effect = higher value, 0% TNFa-plus-vehicle, 100% no-TNFa wells.
The nature of experiment [2]: inhibitors of mutant huntingtin aggregation, primary screen, imaging, exon1htt(103Q)mCFP cells, high-content imaging (AID 483;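 active = visual image review flags a hit and inhibition of aggregation exceeds 20%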;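 note: compound exposure lasted 3 days before fixation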;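 for nuclei count: percent of the per-plate median nuclei count of sample wells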). Conditions: exon1htt(103Q)mCFP cell line, aggregate imaging, at 2 µM; inhibition of aggregation: stronger effect = higher value; nuclei count: measured here: cell count, toxicity.
Experiment [3] is described as follows: inhibitors of E-selectin induction by TNFa, primary screen, imaging, HUVEC, immunofluorescence, MLSMR starter and 10KST1 sets (AID 487;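 active = visually confirmed hit in the image check and inhibition above 20%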;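 for inhibition: signal is fraction of cell area covered by stained E-selectin grains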;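 for nuclei count: 100% = median nuclei count of all wells on the same plate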). The conditions noted are these: HUVEC TNFalpha-induced E-selectin immunofluorescence imaging, at 2 µM; inhibition: stronger effect = higher value; nuclei count: measured here: cell number, toxicity.
Experiment [4] addresses Voltage-gated potassium channel subunit beta-2 (Rattus norvegicus) (UniProt P62483). The experiment can be described thus: KvBeta enzyme negative modulators, primary screen, biochemical, NADPH fluorescence (AID 622;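 active = fluorescence slope higher than the sample average by over 3 SD, cut at about -0.22 in these data, passing the limit was not always enough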;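 note: slope of raw intensity against log time taken from 70 to 1610 s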). Conditions: recombinant KvBeta, 4-cyanobenzaldehyde reduction, at 10 µM, stronger effect = higher value.
The target is the same in experiment [5]. The experiment can be described thus: KvBeta positive modulators, primary screen, biochemical, NADPH fluorescence (AID 623;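 active = NADPH fluorescence slope more negative than the mean of all samples by about 3 SD, 99.7% confidence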;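 note: fluorescence intensity change per second fitted from 20 to 320 s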). The conditions noted are these: Recombinant KvBeta, NADPH fluorescence decrease slope, 10 min; at 10 µM; stronger effect = lower value.
Experiment [6] has as its target Alpha-2C adrenergic receptor (Homo sapiens) (UniProt P18825). The experiment in a line: modulators of alpha2C/GIRK thallium flux, primary screen, cell-based, HEK293 alpha2C/GIRK1/2 (AID 624;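 active = fluorescence slope after compound addition differing from the mean of all screened samples at 99.7% confidence, in either direction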;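 note: slope of fluorescence ratio to pre-addition baseline per second over 15 to 24 s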). The conditions noted are these: thallium flux BTC fluorescence, at 10 µM, actives lie on both sides.
Experiment [7] in a line: inhibitors of Sendai virus-induced IRF3 signaling, primary screen, TLR/RLR signaling modifier project, cell-based, Sendai virus stimulus, luciferase, 10K MLSCN set (AID 602276;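 active = inhibition at or above 50% at 10 µM; inactive = inhibition below 50%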;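 note: firefly luciferase from ISG56 promoter only with Renilla not read in this screen; 0% = Sendai virus plus DMSO and 100% = medium plus DMSO without virus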). Conditions: HEK293 RL24 IRF3 luciferase reporter, at 10 µM, stronger effect = higher value. Background: A reporter such as luciferase makes a cellular process visible.
A short description of experiment [8]: inhibitors of poly I:C-induced TLR3 signaling, primary screen, cell-based, poly I:C stimulus, luciferase, 10K MLSCN set (AID 602277;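 active = inhibition of the reporter signal at or above 50%; inactive = inhibition below 50%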). The conditions noted are these: HEK293-TLR3 RL24 IRF3 luciferase reporter, at 10 µM, stronger effect = higher value.

SMILES strings stand for the structures. Calls of active or inactive are those of the source.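 Rule for the calls, unless noted: active = inhibition above 20% together with a positive visual image hit; inconclusive = visual image hit but inhibition not above 20%; inactive = no visual image hit.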

Alpha-2C adrenergic receptor (Homo sapiens), sequence (P18825 whole entry, looked up): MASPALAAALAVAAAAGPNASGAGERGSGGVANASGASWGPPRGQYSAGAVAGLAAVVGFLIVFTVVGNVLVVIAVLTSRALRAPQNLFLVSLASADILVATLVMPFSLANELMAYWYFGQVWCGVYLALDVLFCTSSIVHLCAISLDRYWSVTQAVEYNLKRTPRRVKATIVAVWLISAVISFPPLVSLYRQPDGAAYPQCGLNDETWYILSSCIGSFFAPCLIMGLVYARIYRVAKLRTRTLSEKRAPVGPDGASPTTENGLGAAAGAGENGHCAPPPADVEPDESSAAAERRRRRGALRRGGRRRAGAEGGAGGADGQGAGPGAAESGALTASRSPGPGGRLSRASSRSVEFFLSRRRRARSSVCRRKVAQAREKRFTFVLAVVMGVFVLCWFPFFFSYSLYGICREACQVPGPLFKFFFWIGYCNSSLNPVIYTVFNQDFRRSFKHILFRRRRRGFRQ
Voltage-gated potassium channel subunit beta-2 (Rattus norvegicus), sequence (P62483 whole entry, looked up): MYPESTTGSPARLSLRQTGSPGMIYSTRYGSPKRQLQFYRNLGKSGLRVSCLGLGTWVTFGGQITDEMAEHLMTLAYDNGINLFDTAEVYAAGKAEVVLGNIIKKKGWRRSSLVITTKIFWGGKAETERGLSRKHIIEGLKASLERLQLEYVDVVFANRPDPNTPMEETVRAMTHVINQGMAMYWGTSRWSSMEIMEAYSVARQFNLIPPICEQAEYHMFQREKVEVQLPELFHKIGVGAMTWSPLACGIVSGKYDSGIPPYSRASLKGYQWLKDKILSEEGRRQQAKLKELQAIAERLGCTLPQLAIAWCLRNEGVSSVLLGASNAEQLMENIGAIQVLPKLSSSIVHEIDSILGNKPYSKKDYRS

On to `COc1cc(OC)c(-c2nn3c(C4CCCCC4)nnc3s2)cc1OC`, for which the cell count in experiment [1] came out at 573. For the same compound, the inhibition in experiment [1] was 7.2% (inactive); in experiment [3], -115% (inactive); in experiment [7], 12.8% (inactive); in experiment [8], 16.9% (inactive). The inhibition of aggregation in experiment [2] is 1.8% (inactive). For the same compound, the nuclei count in experiment [2] turned out to be 109%; in experiment [3], 126%. In experiment [4], the fluorescence slope was -0.412 (inactive). The NADPH fluorescence slope in experiment [5] was -5.9e-05 (inactive). Also, the slope in experiment [6] was 0.00604 (inactive).

Turning to `COCCn1c(C)cc(C(=O)CSc2nc3ccccc3c(=O)[nH]2)c1C`, in experiment [1], the cell count was found to be 287. Also, the inhibition in experiment [1] was -9.5% (inactive); in experiment [3] it was -22.3% (inactive); in experiment [7], -28% (inactive); in experiment [8], -89.1% (inactive). For the same compound, the inhibition of aggregation in experiment [2] is -2.6% (inactive). Also, the values for the nuclei count in experiment [2] and in experiment [3] were 95.3% and 114%, respectively. Also, the fluorescence slope in experiment [4] was -0.595 (inactive). Also, in experiment [5], the NADPH fluorescence slope was -3.8e-05 (inactive). Also, in experiment [6], the slope is 0.00437 (inactive).

Take `C#CCN1C(=O)C(O)(CC(=O)c2cc(OC)ccc2OC)c2ccccc21` (centres undefined): in experiment [1], the cell count is 841. Also, the inhibition was -2.9% (inactive) in experiment [1], -183% (inactive) in experiment [3], 17.5% (inactive) in experiment [7] and 20% (inactive) in experiment [8]. The inhibition of aggregation in experiment [2] was 1.3% (inactive). Besides, the nuclei count in experiment [2] was 97.5%; in experiment [3], 124%. In addition, the fluorescence slope in experiment [4] is -0.411 (inactive). Moreover, in experiment [5], the NADPH fluorescence slope is -3.9e-05 (inactive). Besides, the slope in experiment [6] was 0.00497 (inactive).

Take `Nc1nc(SCc2ccc(Cl)cc2Cl)n[nH]1`: the cell count in experiment [1] stood at 352. Besides, the inhibition was -1.7% (inactive) in experiment [1], -161% (inactive) in experiment [3], -12% (inactive) in experiment [7] and -30.1% (inactive) in experiment [8]. The inhibition of aggregation in experiment [2] is -21.4% (inactive). Further, the nuclei count in experiment [2] was 97.6%; in experiment [3], 124%. Besides, the fluorescence slope in experiment [4] was -0.387 (inactive). Also, in experiment [5], the NADPH fluorescence slope was -4.5e-05 (inactive). Besides, the slope in experiment [6] is 0.00474 (inactive).

For `CN(Cc1cccs1)C(=O)CCc1ccc(S(=O)(=O)N2CCOCC2)cc1`, in experiment [1], the cell count was determined as 475. In addition, the inhibition is 1% (inactive) in experiment [1], -10.9% (inactive) in experiment [3], -6.32% (inactive) in experiment [7] and 14.6% (inactive) in experiment [8]. The inhibition of aggregation in experiment [2] is -10.3% (inactive). In addition, the figures for the nuclei count in experiment [2] and in experiment [3] were 94% and 114%, respectively. Further, the fluorescence slope in experiment [4] was -0.466 (inactive). The NADPH fluorescence slope in experiment [5] was -3.6e-05 (inactive). The slope in experiment [6] is 0.00394 (inactive).

For the compound `COc1ccc2nc(SCC(=O)NC(C)C)[nH]c2c1`, the cell count in experiment [1] was determined as 626. Besides, the inhibition in experiment [1] is 1.4% (inactive); in experiment [3], -35.2% (inactive); in experiment [7], -7.68% (inactive); in experiment [8], -5% (inactive). The inhibition of aggregation in experiment [2] was -0.8% (inactive). The nuclei count in experiment [2] is 104%; in experiment [3], 107%. The fluorescence slope in experiment [4] was -0.478 (inactive). Moreover, in experiment [5], the NADPH fluorescence slope is 5.9e-05 (inactive). The slope in experiment [6] is 0.0062 (inactive).

`Cc1cccc(-c2cc3nc(C)cc(NCCCN(C)C)n3n2)c1`: the cell count in experiment [1] turned out to be 399. The inhibition was -0.5% (inactive) in experiment [1], -44.2% (inactive) in experiment [3], 21% (inactive) in experiment [7] and 9.1% (inactive) in experiment [8]. For the same compound, the inhibition of aggregation in experiment [2] is -9.4% (inactive). In addition, the nuclei count came out at 114% in experiment [2] and 98.7% in experiment [3]. Moreover, the fluorescence slope in experiment [4] is -0.56 (inactive). The NADPH fluorescence slope in experiment [5] was -7.5e-05 (inactive). In addition, the slope in experiment [6] was 0.00413 (inactive).

Consider `CCOC(=O)N1CCC(Nc2ncnc3c2cnn3-c2ccc(C)cc2C)CC1`, for which the cell count in experiment [1] was found to be 684. Also, the inhibition in experiment [1] is -0.8% (inactive); in experiment [3] it was -36.3% (inactive); in experiment [7], 3.02% (inactive); in experiment [8], -54.1% (inactive). Further, the inhibition of aggregation in experiment [2] was 6.9% (inactive). Further, the nuclei count came to 92.6% in experiment [2] and 124% in experiment [3]. Moreover, in experiment [4], the fluorescence slope was -0.529 (inactive). The NADPH fluorescence slope in experiment [5] is -4.5e-05 (inactive). Besides, in experiment [6], the slope is 0.00533 (inactive).

In the case of `O=C(CN(C(=O)CCNC(=O)c1ccco1)c1ccccc1)NC1CCCC1`, in experiment [1], the cell count was 311. In addition, the inhibition was -7.8% (inactive) in experiment [1], -61.7% (inactive) in experiment [3], -10.7% (inactive) in experiment [7] and -6.31% (inactive) in experiment [8]. Also, the inhibition of aggregation in experiment [2] is 27.1% (inactive). Further, the nuclei count in experiment [2] amounted to 93.4%; in experiment [3], 113%. Besides, the fluorescence slope in experiment [4] is -0.542 (inactive). Moreover, the NADPH fluorescence slope in experiment [5] was 2.6e-05 (inactive). Also, in experiment [6], the slope is 0.00484 (inactive).

As for `Cc1ccc2oc(=O)c3cnn(CC(=O)NCCC(C)C)c3c2c1`, the cell count in experiment [1] amounted to 618. The inhibition was -3.9% (inactive) in experiment [1], -31.4% (inactive) in experiment [3], 7.61% (inactive) in experiment [7] and 18.2% (inactive) in experiment [8]. Further, the inhibition of aggregation in experiment [2] is -7.6% (inactive). Moreover, the values for the nuclei count in experiment [2] and in experiment [3] were 124% and 104%, respectively. The fluorescence slope in experiment [4] was -0.602 (inactive). The NADPH fluorescence slope in experiment [5] was -2.9e-05 (inactive). Also, the slope in experiment [6] was 0.0065 (inactive).

On to `Cc1ccc(C(C(=O)NC2CCCCC2)N2CCOCC2)cc1` (centres undefined), for which the cell count in experiment [1] stood at 674. The inhibition is -5.2% (inactive) in experiment [1], -41.7% (inactive) in experiment [3], -0.432% (inactive) in experiment [7] and 15.1% (inactive) in experiment [8]. Moreover, the inhibition of aggregation in experiment [2] is -13% (inactive). The nuclei count in experiment [2] turned out to be 114%; in experiment [3], 125%. Further, the fluorescence slope in experiment [4] is -0.468 (inactive). The NADPH fluorescence slope in experiment [5] was -0.000297 (inactive). For the same compound, the slope in experiment [6] is 0.00526 (inactive).

Consider `CCN(CC)C(=O)c1ccc(CS(=O)(=O)c2ccc(OC)cc2)o1`, for which the cell count in experiment [1] came to 560. The inhibition in experiment [1] was -2% (inactive); in experiment [3] it was -67.7% (inactive); in experiment [7], -17.1% (inactive); in experiment [8], -10.1% (inactive). For the same compound, the inhibition of aggregation in experiment [2] is 1.4% (inactive). Further, the nuclei count in experiment [2] worked out at 102%; in experiment [3], 125%. In addition, the fluorescence slope in experiment [4] was -0.599 (inactive). Besides, the NADPH fluorescence slope in experiment [5] was -3e-05 (inactive). Besides, the slope in experiment [6] is 0.00698 (inactive).

Take `O=C(NCCc1ccccn1)c1ccc(COc2ccccc2)o1`: the cell count in experiment [1] came to 450. Besides, the inhibition is -26.3% (inactive) in experiment [1], -39.9% (inactive) in experiment [3], 3.41% (inactive) in experiment [7] and -2.41% (inactive) in experiment [8]. Further, the inhibition of aggregation in experiment [2] is 8.3% (inactive). Besides, the nuclei count in experiment [2] was found to be 93.3%; in experiment [3] it was 156%. Besides, in experiment [4], the fluorescence slope is -0.449 (inactive). The NADPH fluorescence slope in experiment [5] is -4.6e-05 (inactive). For the same compound, the slope in experiment [6] was 0.00624 (inactive).

As to `COc1cc(-n2nc(C)c3c2OC(N)=C(C#N)C3c2ccccc2)c(Cl)c(Br)c1O` (centres undefined), the cell count in experiment [1] was found to be 490. The inhibition is -1.6% (inactive) in experiment [1], -8.7% (inactive) in experiment [3], 18.2% (inactive) in experiment [7] and 14.7% (inactive) in experiment [8]. Moreover, the inhibition of aggregation in experiment [2] is 2.1% (inactive). Also, the nuclei count amounted to 71.4% in experiment [2] and 108% in experiment [3]. The fluorescence slope in experiment [4] is -0.397 (inactive). For the same compound, in experiment [5], the NADPH fluorescence slope was -3.5e-05 (inactive). Also, in experiment [6], the slope was 0.00309 (inactive).

As usually defined, the inhibition is the change of the read-out against control, counted positive when it falls.

Values taken from PubChem BioAssay.
